High-throughput results as filed in PubChem.
Only some compounds are listed: those with a hit (about 3.1% of all), similar ones and a draw of the others.
Tau filament bind = qHTS Assay for Tau Filament Binding | Microtubule-associated protein tau (Homo sapiens), P10636 | recombinant tau filaments, thioflavin S fluorescence, 15 h; filaments grown with octadecylsulfate alongside compound | Potency, µM (doses to about 57.1 µM), inactives show at the top dose activity change, negative = inhibition | hit rate 2% among 71,000 | AID 596, 2007;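 also: potency is read from the fitted curve at half-maximal effect; % is scaled to controls: 0 for no effect and ±100 for the full control effect; actives lower thioflavin S fluorescence by blocking filaments or displacing dye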
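Thioflavine S fluorescence (ex 450, em 510 nm) reports filaments formed from 1 uM human tau plus 30 uM ODS over 15 h at 37 C (10 mM HEPES pH 7.4, 100 mM NaCl, 5 mM DTT); compounds displacing dye or blocking filaments lower signal.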
ALOX15 inhib = qHTS Assay for Inhibitors of 15-hLO (15-human lipoxygenase); Polyunsaturated fatty acid lipoxygenase ALOX15 (Homo sapiens), P16050; purified 15hLO-1, xylenol orange hydroperoxide absorbance; Potency, µM (highest dose often 57.1 µM), for inactives: at the top dose activity change, negative = inhibition, most hits filed as inhibitors; hit rate 1.4% among 74,000; AID 887, 2007; also: potency is read from the fitted curve at half-maximal effect; % is scaled to controls: 0 for no effect and ±100 for the full control effect; nearly all actives have a fitted effect of over 55% in size
Target sequence (P16050 whole entry, looked up): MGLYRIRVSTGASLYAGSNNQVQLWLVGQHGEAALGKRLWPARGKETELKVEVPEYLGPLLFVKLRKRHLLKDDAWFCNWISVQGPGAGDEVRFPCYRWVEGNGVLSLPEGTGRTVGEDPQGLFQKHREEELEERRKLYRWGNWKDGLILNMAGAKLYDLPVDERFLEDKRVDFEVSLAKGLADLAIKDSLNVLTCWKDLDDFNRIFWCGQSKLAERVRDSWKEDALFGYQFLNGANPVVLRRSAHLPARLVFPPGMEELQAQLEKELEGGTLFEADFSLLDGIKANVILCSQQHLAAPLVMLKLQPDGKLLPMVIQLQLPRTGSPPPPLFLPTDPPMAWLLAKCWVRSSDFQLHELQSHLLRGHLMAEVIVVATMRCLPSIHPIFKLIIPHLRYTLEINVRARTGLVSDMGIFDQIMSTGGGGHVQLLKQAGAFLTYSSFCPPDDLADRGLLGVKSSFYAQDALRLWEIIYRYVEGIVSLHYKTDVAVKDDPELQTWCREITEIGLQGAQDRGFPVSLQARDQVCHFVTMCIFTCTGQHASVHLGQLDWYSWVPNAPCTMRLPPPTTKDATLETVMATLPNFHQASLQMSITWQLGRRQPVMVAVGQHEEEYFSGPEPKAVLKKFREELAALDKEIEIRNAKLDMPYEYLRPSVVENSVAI
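Inhibition is scored from a chromogenic endpoint. After 15 min enzyme-compound contact, arachidonic acid (50 uM final) reacts 6 min with 40 nM 15hLO-1 at room temperature, then Fe-XO reagent is added for 30 min and absorbance ratio recorded.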
BRCT inh red = qHTS Assay for Inhibitors of BRCT-Phosphoprotein Interaction (Red Fluorophore) | Breast cancer type 1 susceptibility protein (Homo sapiens), P38398 | AID 892, 2007 | hit rate 0.03% among 75,000 | Potency, µM (doses to about 76.9 µM), without a hit: top-dose activity change, negative = inhibition, most hits filed as inhibitors | BRCT-phosphopeptide binding, red fluorescence polarization; also: % is scaled to controls: 0 for no effect and ±100 for the full control effect
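Rhodamine-labelled pBACH1 10-mer (100 nM) bound to BRCT domain (100 nM) at pH 7.3; compounds incubated 12 min room temperature, polarization read. Free peptide defines full inhibition; unlabelled decapeptide titrated as control.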
YjeE inh = qHTS Assay for Inhibitors of YjeE; tRNA threonylcarbamoyladenosine biosynthesis protein TsaE (Escherichia coli (strain …; purified YjeE enzyme, qHTS inhibition assay; hit rate 0.05% among 71,000; Potency, µM
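Fluorescence polarization of a BODIPY Texas Red–ADP probe (2 uM) bound to purified YjeE (10 uM) was read after 15 min room-temperature incubation with compounds. Loss of polarization marks inhibitors; ADP serves as titrated control.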
BRCT PPI green = qHTS Assay for Inhibitors of BRCT-Phosphoprotein Interaction (Green Fluorophore). Breast cancer type 1 susceptibility protein (Homo sapiens), P38398. BRCA1 BRCT-phosphopeptide binding, green fluorescence polarization. Potency, µM (titrated, usually from 76.9 µM), for inactives: at the highest dose activity change, negative = inhibition, hits mostly inhibitors. hit rate 0.05% among 75,000. AID 875, 2007;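 also: potency is read from the fitted curve at half-maximal effect; plate controls were peptide without protein for full effect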
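Compounds were incubated for 12 min at room temperature with a complex of 100 nM fluorescein-tagged pBACH1 decapeptide and 250 nM His-tagged BRCT protein. Buffer was phosphate pH 7.3 with EDTA, DTT and Tween 20. Disruption of binding lowers the polarization signal.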
Pol III holo inh = qHTS Assay for Inhibitors of DNA Polymerase III Holoenzyme System; reconstituted DNA polymerase III holoenzyme replication, biochemical; Potency, µM (titrated, usually from 57.1 µM), for the others: at the highest dose activity change, negative = inhibition; hit rate 0.25% among 71,000; also: potency is read from the fitted curve at half-maximal effect; % is scaled to controls: 0 for no effect and ±100 for the full control effect
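Reconstituted *E. coli* holoenzyme (0.35 nM Pol III, 1 nM beta, 154 nM SSB, 2 nM primase) was preincubated with compound for 15 min at RT. Synthesis on 1.4 nM ssM13Gori ran 35 min, then was stopped with PicoGreen/EDTA and read as dsDNA fluorescence.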
An asterisk follows results filed as active; i = inactive; ? = inconclusive; . = no result given; ! = not confirmed by another sample; [ ] = remark or other dose. Calls follow the shape of the dose curve; as a rule, active = well fitted curve in the direction sought with a large enough effect; inconclusive = small, poorly fitted or top-dose-only effect, or another doubt; inactive = no such curve, though single readings can be large; an effect the other way counts as inactive or inconclusive.

SMILES | Tau filament bind | ALOX15 inhib | BRCT inh red | YjeE inh | BRCT PPI green | Pol III holo inh
NC(=O)CS(=O)C[C@H](N)C(=O)O (stereo partly drawn) | 6%[11.4 µM] | 26%[11.4 µM] | 0%[15.4 µM] | i | -3%[15.4 µM] | -2%[11.4 µM]
O=C1Nc2ccc(S(=O)(=O)N3CCCCCC3)c3cccc1c23 | 25µM* | 16µM* | -2% | i | -3% | -3%
COc1ccc(OC)c(-n2cnnn2)c1 | -12% | -5% | 2% | i | -2% | -8%
O=C(Nc1ccc(-c2nc3cccnc3s2)cc1)c1ccco1 | 64% | 25µM* | 1% | i | 1% | -3%
Cn1c(=O)c(-c2ccc(F)cc2)nc2cncnc21 | -2% | 4% | 0% | i | -1% | -10%
CC(C)=CCc1c2c(c3occ(-c4ccc(O)c(O)c4)c(=O)c3c1O)C=CC(C)(C)O2 | 3.2µM* | 4µM* | 2%[15.4 µM] | i | 0%[15.4 µM] | -18%[11.4 µM]
COC1=CC(=O)C(O)=C/C1=C\C=C\c1ccccc1 | . | ? | -1% | . | 0% | .
C[C@@]12C(=O)OC(=O)[C@@]1(C)[C@H]1CC[C@@H]2O1 | ? | 11% | -1% | i | -2% | -3%
O=C(O)c1ccccc1NS(=O)(=O)c1ccccc1F | . | -10% | 0% | . | -1% | .
O=C(/C=C/Nc1cccc(O)c1)c1ccccc1 | -5% | 13µM* | 0% | i | 6% | -4%
O=C(c1cc(-c2ccncc2)nc2ccc(Br)cc12)N1CCN(c2ccccn2)CC1 | 32µM* | -8% | 1% | i | 2% | 11%
CC(=O)N1CCN(c2ccc(NCc3ccc(C)cc3)cc2)CC1 | ? | 13µM* | 0% | i | -1% | -1%
CC(=O)NCCNc1ncnc2ccc(-c3cccc(NS(C)(=O)=O)c3)cc12 | 1% | 15% | 1% | i | 0% | -7%
CCOc1ccccc1N1CCN(Cc2cccc(OC)c2OC)CC1 | . | -18% | 0% | . | -2% | .
O=C(c1cc(C(F)(F)F)cc(C(F)(F)F)c1)N1CCC2(CC1)CN(Cc1ccccc1)C2 | 9% | -1% | 0% | i | -2% | -6%
Clc1ccc2[nH]c3c(c2c1)CCc1cn[nH]c1-3 | 16µM* | ? | 0% | i | -1% | -2%
CCOc1cc(C)c(S(=O)(=O)NC2CCCCC2)cc1C | 10µM* | -18% | 0% | i | -2% | -2%
O=C(NC1CCCC1)c1ccc2nc(-c3ccco3)c(-c3ccco3)nc2c1 | -19% | 10µM* | -3% | i | -2% | -22%
CCC(C)n1c(-c2cccs2)nc2nc3ccccc3nc21 (stereo not drawn) | 13µM* | -12% | 0% | i | 0% | 4%
COC(=O)C[C@@H]1O[C@H]1[C@H](C)[C@@H](OC)C(C)C | . | -6%[11.4 µM] | 0%[15.4 µM] | . | -1%[15.4 µM] | .
C=C1C(=O)OC2C1CC/C(C)=C/CCC1(C)OC21 (stereo not drawn) | . | -5% | 1% | . | -1% | .
COc1cccc(C(=O)NC2CC3CCCC(C2)N3CC(=O)Nc2ccccc2)c1 (stereo not drawn) | -27% | -27% | 1% | i | 2% | 4%
N#Cc1cccc(NC(=O)N2CCCC3(CCN(S(=O)(=O)c4ccccc4)CC3)C2)c1 | 202% | -4% | -2% | i | -4% | 1%
CN(C)CCCN1c2ccc(O)cc2Sc2ccc(Cl)cc21 | 3.2µM* | -13%[11.4 µM] | 0%[15.4 µM] | i | -2%[15.4 µM] | -6%[11.4 µM]
CN/C=C1\C(=O)C(C)(C)Oc2ccc3ccc(=O)oc3c21 | -11% | 6% | 1% | i | -2% | -8%
SMILES | Tau filament bind | ALOX15 inhib | BRCT inh red | YjeE inh | BRCT PPI green | Pol III holo inh
CCCCc1c(C)nn(-c2nnc3c4ccccc4n(CC)c3n2)c1C | 2µM* | 39% | -1% | i | 0% | -4%
COc1ccc(-c2nc3cnc(N4CCNCC4)nc3n(Cc3cccc(OC)c3)c2=O)cc1 | 178% | -12% | 1% | i | -1% | 2%
N=C(N)[C@H](N=Nc1ccccc1)C(N)=O | 5%[11.4 µM] | -8%[11.4 µM] | 2%[15.4 µM] | i | -1%[15.4 µM] | -3%[11.4 µM]
Oc1cc(O)cc(/C=C\c2ccc(O)c(O)c2)c1 | ? | 0.79µM* | -2% | i | -3% | -22%
COc1ccccc1-c1nc(N(C)Cc2ccco2)c2ccccc2n1 | 7.9µM* | -22% | 0% | i | -1% | -3%
Cc1ccc(-c2csc3nnc(SCC(=O)Nc4cccc(C)n4)n23)cc1 | 20µM* | 14% | 1% | i | 1% | 0%
CC(C)(C)/C(O)=C(/C#N)c1nc2ccccc2[nH]1 | -5% | -17% | -1% | i | -2% | -5%
CCCC(=O)c1cc(O)c(O)cc1O | ? | 4µM* | 0% | i | -1% | ?
O=C(Nc1ccccc1)c1ccc(Cc2nc3ccccc3[nH]2)cc1 | . | -2% | 0% | . | -4% | .
COc1ccc([C@@H]2OC[C@]3(COC(C)=O)[C@H](C)C=C(C)[C@@H]2[C@H]3C)cc1 | ? | . | . | i | . | -4%
O=C(NCCN1CCOCC1)c1cccc(Cl)c1 | 6% | -5% | 1% | i | 0% | -5%
COc1ccc(C=Nc2c(O)ccc3ccccc23)cc1OC | 4µM* | -9%[11.4 µM] | -2%[15.4 µM] | i | 5%[15.4 µM] | -8%[11.4 µM]
